Measured values from the supplement of paper PMC11417369.
Over roughly 25,000 sequences, “ln(normalized median fluorescence intensity)” has its median near 6.7; the highest 2% begin near 10. The list comes from a sample in which the highest values are over-represented; it also holds similar and randomly drawn sequences.

System: PfHDP1 homeodomain (GST-tagged)
Experiment: gcPBM binding intensity (ln(normalized median fluorescence intensity)); higher = stronger DNA binding
In short: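 Binding intensity values are the highest Masliner-normalised natural-log median intensity among replicate spots of either probe orientation. The binding step lasted 1 h in 1× PBS with 1% milk, 0.2 mg/ml BSA, 0.5% salmon testes DNA and 0.03% Triton X-100, using GST-tagged P. falciparum DNA-binding domains expressed in E. coli on an Agilent 4 × 180k array of primer-extended double-stranded 36-bp intergenic genomic probes plus negative controls. Alexa488 anti-GST antibody and a 488 nm scan detected bound protein.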

Sequence	gcPBM binding intensity (ln)
ATATGCACTCATTGTGCACACGCATATTACGAAAAG [CACACA_site2637]	11.6
ATATATATATATGTACACATATATGTGTTTGTTTTT [GTGCAC_negctrl_site5]	8.99
AAATAATTAGCTATTTGTACATATATACATATTTAT [XGTACX_site4652]	6.37
CATTTGCACCCGCACACACACATAAAAAGAAAAATA [CACACA_site4350]	10.7
GCTTATGCTCAATATTGTACTTTTTTTATTTATTCA [XGTACX_site8863]	10.6
AATTATAATTAATAGAGTACTGAATATATATATATA [XGTACX_site8683]	8.9
TTTGTCTGCATACGCACACACGTGTACCATCTTATG [CACACA_site4784]	7.89
TCTACATATTAATTATGTACGAATTATTATTAGTAA [XGTACX_site6924]	6.03
AAAATTAGGTATATATGTACATATATAAATATATAT [XGTACX_site3555]	6.8
ATATTTTATTATATAGGTACACATAATTTCATGTAA [XGTACX_site415]	6.34
ATTTTAAATATTTGTGGTACCCCTTTTTTGTAACAA [XGTACX_site5590]	6.71
TTAAAAAACCTTAGATGTACAGTTATATATAAAATA [XGTACX_site6688]	6.37
GAAAAATATATTCTGGTGCATGAATAAAATCATAAA	9.33
TTATTTTAAATTAACACATGCATAATATATGTATAT [TGCATGCA_site597]	6.31
TATAAAATAATTAAATGTACATAATATATAAAATAT [XGTACX_site6777]	6.69
TTACATATATTGGGGTGTACATATATTTTCCTTCAC [XGTACX_site6224]	7.35
TATACATACTCACCCACACACAAAAAAAAAAAAAAA [CACACA_site862]	6.43
AATATAATATAATGCACACATAAACAAAAAAAAAAT [CACACA_site1304]	10.5
CATTTTTTTTTATAAATACACACGTACGGGTGCATA [CACACA_site1569]	7.38
ATCATATTTATGTTGGTGCATTATGCATGGATTTTA [GTGCAC_site9795]	10.8
TTTAAAAAATTATATTCACACACATACACATATATA [CACACA_site8076]	6.95
ATAACTAAATGATATTGTACAAAATAATTATATATT [XGTACX_site1331]	6.38
ATTTAATACAAATACACACACAAATATGTACCTATA [CACACA_site7718]	7.02

Sequence	gcPBM binding intensity (ln)
AAAAAATTATAAAAGTGTACATATATATATATATAT [XGTACX_site154]	9.48
TGTGTATTTATAAATACACACCAAATGTTAATATAT [CACACA_site6904]	6.9
TTAATTATCCATTTTGCACACATTTTAAAACATGAA [CACACA_site189]	10.7
TTTCCCTACCAAAAATGTACTTATAAGCGTTTTTAT [XGTACX_site739]	6.5
TTTTCAATATATATTTGTACTTTATTTTATGATATT [GTGCAC_negctrl_site732]	6.71
ATAATTTCATAATACGTGCACATAATATATAAAAAA	10.9
GATAGACACGTGCACACATGCAATACTTTATTCAGT [TGCATGCA_site778]	10
ATCTTATATATACGTTGTACTACAGGATATGTCATA [XGTACX_site5734]	6.63
TATTTATGCACGCGTGCACACACATATGAAAAAAGG [CACACA_site9090]	10.9
ATATATATATATATTACACACTTTTTCTTTTTTTTT [CACACA_site2780]	9.01
ATAATATATGTATGTATGCACTTTTATTATTTTTTT	7.24
TTTATAGTTTTTAATAGTACACATATTTTTAAGTAT [XGTACX_site5498]	6.38
TTCTTTTTTTTTAAAACAAACAAACAAACAAACAAA [CACACA_negctrl_site832]	6.6
CATATTTTGTGAAAAAGTACATATATATATATATAT [XGTACX_site6295]	9.38
AATAAAAAAATATATTGTACTAATAATTATATGTTT [XGTACX_site2246]	6.47
CAATTTATTATATATGTGCACATATAATTTTACAAA	10.4
AAAATATTTTAATGTTGTACATTAATATATTATATA [XGTACX_site2513]	6.03
TGTATAAATATATGCACACATATATATATTTATATA [CACACA_site3473]	10
TATATAGGTATCATTACACACATGTATACTTATTTG [CACACA_site7864]	6.47
TTTATATTTAAAAGGATGCACTACAAATTCTAAATA	7.36
TTTTTTATTGTGATACGTATATTATTTTATGATTAA [GTGCAC_negctrl_site202]	6.82
AAGTTTTCTTAAAGATGTACTTTTTAAAAATAAAAT [XGTACX_site3063]	6.15
TATATATATATATATGTGCACATTTTATTAAAATGT	10.2

Sequence	gcPBM binding intensity (ln)
TTTAGTGAGTTTGTTGTGCACTGAAAAAATTACAAT	10.4
AGTGGGATTTTTAATTGTACATAAATAATATCATAA [XGTACX_site4163]	6.56
ATAAAGATATGACACACACACATATTATAGATATAT [CACACA_site7434]	6.69
TTATTGTAAATATATGCATGTGCAAAATGAAAAAAA [TGCATGCA_site399]	10.5
TTATTAGAAAAATGCACACCAAAAAAAAAAAAAAAA [CACACA_site2522]	8.93
ATATATATCTTTTGTGTGCACATATATATAATATAT	10.9
TCATTAATCAGGTATGCATGCATAACTATTAAAAAT [TGCATGCA_site90]	6.46
ATATATATTTATATATATATATATATATATATGTAT [GTGCAC_negctrl_site220]	7.92
ATCTTTCATCTACCAAGTACAAATTACTTTTTTTTT [XGTACX_site7001]	6.79
CCATAAAAAGGATACACACACACACCGACATATATA [CACACA_site4653]	6.89
TTTTTTTTTTTTTATTGTACTTATTTTTTTATGTTT [XGTACX_site7725]	5.96
AAATTAATATTATGTGCATGCACAAAGAGGAACGAC [TGCATGCA_site754]	11.8
AATGTGCAAACAAACTGTACTTTTTTTTTTTTTTTT [XGTACX_site928]	10.6
ATATATTTATATATTGCACACAAAAAAAAAAAAAAA [CACACA_site8468]	10.5
ATGAAAAAAAGACATGCATGTAAATATAAATTGCTT [TGCATGCA_site504]	6.68
ATTTTTTTTTTTTTTTTTTTTGCACCATAAAATAAT [CACACA_negctrl_site1324]	10.1
TTCCTTTGTCCTAACTGTACTCAAATTTATTAGTGG [XGTACX_site226]	7.04
ATATTTAATGTTAATTGTACATATTATATATATATA [XGTACX_site6095]	8.49
TAAATTTTAATAAATACACACAAATTTTAATTCTAT [CACACA_site6039]	6.27
CCATATCTTTTTTGCACACACTACAATAAAACAAAA [CACACA_site4995]	10.6
AAAATTTAATATAATGCACACATAAAAAAAAAAAAA [CACACA_site7923]	10.4
ATGTTGCACAATGTTACACACACAATATATATCGTT [CACACA_site4833]	10.7
GTGCTAAAAGTATATGCACACACATATATATGCACA [CACACA_site8472]	10.6

Sequence	gcPBM binding intensity (ln)
CAAAAAAAGAAAGCTACACACATTTATGTGCTATAT [CACACA_site2777]	6.72
TTTTTTTTTTTCAATAGTACTTTCCATTTACATATA [XGTACX_site3889]	6.32
AAGTGCATATTATTCACACATAATAATTGTATACCT [CACACA_site5965]	10.5
AAAAATAAAAAAATAAAAAATAAAAAAATAAAAAAT [CACACA_negctrl_site1425]	6.64
TATGTTATATAATATTGTACACAAAATGGTTTCTAT [XGTACX_site7686]	6.73
TAATATAGAAAATGCATACACACTTTATATATATAT [CACACA_site911]	8.61
AAAAAAAAAATGAGCACACATAAATAAAAACAAACA [CACACA_site1573]	7.39
AAATATTACATTTGTTAAATAATATGTTATACATAA [XGTACX_negctrl_site484]	5.89
TAGGTCATATTTTTTGCACACAAAAAAAAATATAAA [CACACA_site3380]	9.79
CTATATATTTTTCATTGTACACAAATTAAAGAAAAA [XGTACX_site8385]	6.61
TTTAAAATGGGACTTTGAAAAAAAAAAAAAAAAACA [TGCATGCA_negctrl_site111]	6.1
CCACTAATTATGTGCACACAAATTAAAGGTCTACAA [CACACA_site4259]	11.4
AAAAAAATTAATGTGTGTACTTAGATATAATGTTTA [XGTACX_site8862]	6.43
ATTATTACTTTTTGAGTGCACATACACACAGACATA	10
TATTTATACATACATACACACATATAGATTTATATT [CACACA_site7851]	6.85
AATATTAACAATCGCACACATATTATTTTTCCAAAA [CACACA_site4982]	7.13
TGTAATAATTATTGCACGCACACAAAAACCTATAGA [CACACA_site2932]	10.2
AATAAATATATATACACACCCATATATATATATATA [CACACA_site2595]	9.48
CCATTTTAAATATGCACACAGATGCACTAACACATT [CACACA_site5099]	10.6
AGGAACAATATATTTGCACACAAAAAATATATATTT [CACACA_site3316]	10.4
AAAAAAAAAAAAAACACACACACACCCATAAATATA [CACACA_site151]	6.87
TATATCCACATTTTTAGTACTTAAAAATAAATAAAC [XGTACX_site3826]	6.62
